Test results from PubChem BioAssay (NCATS).
Results filed as inconclusive are left out. Activity calls are given as the source filed them. Unless noted, calls come from the whole dose curve; as a rule, active = well fitted curve in the direction sought with a large enough effect; inconclusive = small, poorly fitted or top-dose-only effect, or another doubt; inactive = no such curve, though single readings can be large; an effect the other way counts as inactive or inconclusive.

Columns and labels:
[1] = molecular target: Muscarinic acetylcholine receptor M1 (Rattus norvegicus) (UniProt P08482); assay: qHTS Assay for Antagonists of Acetylcholine Muscarinic M1 Receptor: Kinetic Measurement of Intracellular Calcium Response (AID 943); note: potency is the fitted concentration of half-maximal effect; nearly all actives have a fitted effect of over 75% in size
Chain of Muscarinic acetylcholine receptor M1 (Rattus norvegicus) (P08482 whole entry, looked up): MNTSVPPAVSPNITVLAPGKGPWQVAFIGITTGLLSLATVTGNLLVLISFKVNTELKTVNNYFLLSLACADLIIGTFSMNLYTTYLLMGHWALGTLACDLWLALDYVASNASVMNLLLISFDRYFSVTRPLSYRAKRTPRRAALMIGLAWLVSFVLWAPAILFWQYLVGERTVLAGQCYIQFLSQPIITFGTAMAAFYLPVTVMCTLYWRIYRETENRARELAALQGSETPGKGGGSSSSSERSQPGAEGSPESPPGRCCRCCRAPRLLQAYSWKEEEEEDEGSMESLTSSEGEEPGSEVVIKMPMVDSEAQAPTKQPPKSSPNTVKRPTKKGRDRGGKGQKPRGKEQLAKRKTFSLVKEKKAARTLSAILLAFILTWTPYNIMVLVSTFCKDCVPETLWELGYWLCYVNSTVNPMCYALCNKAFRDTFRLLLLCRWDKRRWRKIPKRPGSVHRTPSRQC
Procedure, shortened: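 Intracellular calcium flux, recorded with Fluo-4 in a kinetic plate reader, served as signal; the response to carbachol at EC80 (100 nM final) was taken as maximal over minimal fluorescence after a 10 min compound pre-incubation in rat M1-CHO cells.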

[2] = S16 Schwann cell PMP22 intronic element beta-lactamase assay (AID 624044; calls by dose curve; note: nearly all actives have a fitted effect of over 15% in size)
Procedure, shortened: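 Rat S16 Schwann cells with beta-Lac driven by a PMP22 intronic element, compound-treated 24 h at 37 °C. LiveBLAzer FRET B/G read: 460 nm normalized to potassium clavulanate vs DMSO; 535 nm FRET as viability; concentration-effect curves classified.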

[3] = tested on: 7G8; assay: qHTS profiling for inhibitors of Plasmodium falciparum proliferation (AID 504749); note: nearly all actives have a fitted effect of over 60% in size; note: potency is the fitted concentration of half-maximal effect; details: P. falciparum in erythrocytes, SYBR Green DNA, 72 h; series mostly up to 28.7 µM
Procedure, shortened: (§1)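 P. falciparum-infected erythrocytes (0.3% parasitemia, 2.5% hematocrit final) were exposed to compounds for 72 h at 37 C in 5% CO2, then lysed with SYBR Green buffer overnight at room temperature; parasite DNA fluorescence was normalized to artemisinin and DMSO controls.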

[4] = tested on: ATS189; assay: as above; details: P. falciparum in erythrocytes, SYBR Green DNA, 72 h; series mostly up to 28.7 µM
Procedure, shortened: as §1

[5] = tested on: ATS95; assay: as above; details: P. falciparum in erythrocytes, SYBR Green DNA, 72 h; series mostly up to 28.7 µM
Procedure, shortened: as §1

[6] = tested on: CP191; assay: as above; details: P. falciparum in erythrocytes, SYBR Green DNA, 72 h; series mostly up to 28.7 µM
Procedure, shortened: as §1

[7] = tested on: CP237; assay: as above; details: P. falciparum in erythrocytes, SYBR Green DNA, 72 h; series mostly up to 28.7 µM
Procedure, shortened: as §1

[8] = tested on: DIV14; assay: as above; details: P. falciparum in erythrocytes, SYBR Green DNA, 72 h; series mostly up to 28.7 µM
Procedure, shortened: as §1

[9] = tested on: DIV17; assay: as above; details: P. falciparum in erythrocytes, SYBR Green DNA, 72 h; series mostly up to 28.7 µM
Procedure, shortened: as §1

[10] = tested on: Dd2; assay: as above; details: P. falciparum in erythrocytes, SYBR Green DNA, 72 h; series mostly up to 28.7 µM
Procedure, shortened: as §1

[11] = tested on: FAB9; assay: as above; details: P. falciparum in erythrocytes, SYBR Green DNA, 72 h; series mostly up to 28.7 µM
Procedure, shortened: as §1

[12] = tested on: ICS; assay: as above; details: P. falciparum in erythrocytes, SYBR Green DNA, 72 h; series mostly up to 28.7 µM
Procedure, shortened: as §1

[13] = tested on: P93_24; assay: as above; details: P. falciparum in erythrocytes, SYBR Green DNA, 72 h; series mostly up to 28.7 µM
Procedure, shortened: as §1

[14] = tested on: SC27B; assay: as above; details: P. falciparum in erythrocytes, SYBR Green DNA, 72 h; series mostly up to 28.7 µM
Procedure, shortened: as §1

[15] = tested on: TAB165; assay: as above; details: P. falciparum in erythrocytes, SYBR Green DNA, 72 h; series mostly up to 28.7 µM
Procedure, shortened: as §1

[16] = molecular target: Cytochrome P450 2D6 (Homo sapiens) (UniProt P10635); assay: qHTS Assay for Inhibitors and Substrates of Cytochrome P450 2D6 (AID 891); note: potency is the fitted concentration of half-maximal effect; nearly all actives have a fitted effect of over 60% in size
Chain of Cytochrome P450 2D6 (Homo sapiens) (P10635 whole entry, looked up): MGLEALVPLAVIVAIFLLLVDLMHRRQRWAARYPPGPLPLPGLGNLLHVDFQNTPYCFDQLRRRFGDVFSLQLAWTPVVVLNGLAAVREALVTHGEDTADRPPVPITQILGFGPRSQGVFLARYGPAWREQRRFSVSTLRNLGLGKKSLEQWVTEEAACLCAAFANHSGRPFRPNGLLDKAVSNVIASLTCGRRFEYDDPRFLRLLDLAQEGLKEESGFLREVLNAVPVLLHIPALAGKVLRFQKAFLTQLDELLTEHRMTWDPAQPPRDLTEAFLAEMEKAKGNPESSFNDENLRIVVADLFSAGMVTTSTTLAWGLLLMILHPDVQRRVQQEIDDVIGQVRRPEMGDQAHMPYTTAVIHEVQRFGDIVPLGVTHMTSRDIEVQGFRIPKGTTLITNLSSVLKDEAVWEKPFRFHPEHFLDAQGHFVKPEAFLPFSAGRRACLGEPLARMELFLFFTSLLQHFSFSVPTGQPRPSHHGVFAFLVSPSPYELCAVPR
Procedure, shortened: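 Human CYP2D6 (5 nM) with 30 uM Luciferin-ME EGE (at Km) in 100 mM KPO4, compound preincubated 10 min, then NADPH regeneration system for 60 min at room temperature. Luciferin read by luminescence; normalized to 1.43 uM quinidine.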

CN1CCN(CCC=C2c3ccccc3Sc3ccc(S(=O)(=O)N(C)C)cc32)CC1
Potency [1]: 14.1 µM (active) | Potency [2]: inactive | Potency [3]: 5.01 µM (active) | Potency [4]: 8.91 µM (active) | Potency [5]: 11.2 µM (active) | Potency [6]: 12.6 µM (active) | Potency [7]: 11.2 µM (active) | Potency [8]: 8.49 µM (active) | Potency [9]: 9.53 µM (active) | Potency [10]: 12.6 µM (active) | Potency [11]: inactive | Potency [12]: 7.94 µM (active) | Potency [13]: 12.6 µM (active) | Potency [14]: 11.2 µM (active) | Potency [15]: 8.91 µM (active)

COc1cc(/C=C(\C#N)C(N)=O)cc(CSc2nc3ccccc3s2)c1O
Potency [16]: 25.1 nM (active)
